Test results taken from PubChem BioAssay AID1942 (Johns Hopkins Ion Channel Center, 2009).
The whole screen tested about 2,400 compounds, of which about 580 (24%) were called active. Only a sample is shown. Values without a mark were called inactive.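 How the source made its calls: active means activity change at or above the mean plus 3 SD of buffer wells without dofetilide, per plate; inactive means the rest.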

These molecules were tested against Potassium voltage-gated channel subfamily KQT member 2 (Rattus norvegicus) (UniProt O88943) (assay: rat KCNQ2 channel activation by compounds alone, confirmation, counter-screen for hERG block protector project, cell-based, CHO, FluxOR thallium flux (AID 1942;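 further: normalized value minus buffer-control mean plus three SD of buffer wells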)). Conditions: CHO-KCNQ2 cells, FluxOR thallium flux fluorescence; at 10 µM; active compounds read high.
Chain of Potassium voltage-gated channel subfamily KQT member 2 (Rattus norvegicus) (O88943 whole entry, looked up): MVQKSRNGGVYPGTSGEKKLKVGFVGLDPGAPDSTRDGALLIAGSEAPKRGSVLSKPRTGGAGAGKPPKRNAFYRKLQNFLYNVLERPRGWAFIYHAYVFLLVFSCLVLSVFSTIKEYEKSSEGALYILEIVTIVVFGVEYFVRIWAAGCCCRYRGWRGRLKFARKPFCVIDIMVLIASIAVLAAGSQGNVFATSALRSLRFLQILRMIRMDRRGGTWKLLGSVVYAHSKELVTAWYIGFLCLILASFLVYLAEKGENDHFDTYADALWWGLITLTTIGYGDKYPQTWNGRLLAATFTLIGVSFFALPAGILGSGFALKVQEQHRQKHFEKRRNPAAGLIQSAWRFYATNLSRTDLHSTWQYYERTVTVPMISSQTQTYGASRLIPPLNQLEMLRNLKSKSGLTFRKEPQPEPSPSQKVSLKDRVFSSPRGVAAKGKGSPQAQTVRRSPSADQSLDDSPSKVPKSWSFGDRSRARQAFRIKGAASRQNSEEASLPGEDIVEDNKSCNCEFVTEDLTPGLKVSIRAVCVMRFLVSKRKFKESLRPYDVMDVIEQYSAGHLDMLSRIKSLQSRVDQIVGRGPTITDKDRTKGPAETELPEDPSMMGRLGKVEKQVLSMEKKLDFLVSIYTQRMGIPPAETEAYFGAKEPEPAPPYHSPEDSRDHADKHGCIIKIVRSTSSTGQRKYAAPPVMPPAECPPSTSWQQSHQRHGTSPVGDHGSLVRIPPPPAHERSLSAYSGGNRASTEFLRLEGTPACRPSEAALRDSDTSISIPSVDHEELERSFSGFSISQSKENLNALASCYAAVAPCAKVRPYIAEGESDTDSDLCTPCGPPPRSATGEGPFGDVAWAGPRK
`O=C(NC(=S)N1CCN(Cc2ccc3c(c2)OCO3)CC1)c1cccc(Br)c1` was tested, and the activity change, less the hit threshold was 46.4% (active).
In the case of `S=c1nc(C2CC2)[nH]c2ccccc12`, the activity change, less the hit threshold is reported as 35.2% (active).
With `S=c1[nH]c(-c2ccc(Cl)cc2)cs1` the activity change, less the hit threshold was 119% (active).
`Cc1nn(-c2ccc(Cl)nn2)c(=O)c2ccccc12` gave an activity change, less the hit threshold of -19.3%.
In the case of `COCCN(C(=O)CSc1nnc(C)n1Cc1ccccc1)c1c(N)n(CC(C)C)c(=O)[nH]c1=O`, the activity change, less the hit threshold is reported as -21.8%.
For `CCC1=NN(C(=O)c2ccc(Cl)cc2)C(O)(c2ccccc2)C1` (stereo unspecified), the activity change, less the hit threshold was -23.9%.
`O=C(CN1C(=O)COc2ccccc21)NCCCN1CCOCC1` gave an activity change, less the hit threshold of -8.4%.
`O=C(COc1ccccc1[N+](=O)[O-])Nc1cc(Cl)ccc1C(=O)O` gave an activity change, less the hit threshold of -11.3%.
Molecule `S=c1nc[nH]c2c1sc1nc(-c3ccccc3)c3c(c12)CCCC3` has an activity change, less the hit threshold of -4.2%.
Work on `Cc1ccccc1NC(=O)CC1S/C(=N/c2nccs2)N(C)C1=O` (stereo unspecified) yielded an activity change, less the hit threshold of -17.1%.
Work on `CC12CCC(C(=O)NCc3ccc4c(c3)OCO4)(CC1=O)C2(C)C` (stereo unspecified) yielded an activity change, less the hit threshold of -5.5%.
`O=C(NC(=S)N1CCc2ccccc21)c1ccccc1Cl` was tested, and the activity change, less the hit threshold was 65.2% (active).
`Fc1cccc(/C=N/Nc2ccc3ccccc3n2)c1` was tested, and the activity change, less the hit threshold was -17.9%.
`CC(C)CNC(=S)NC(=O)c1ccc(Cl)cc1` was tested, and the activity change, less the hit threshold was -3.9%.
`O=C(COC(=O)C1CCC(=O)N1)Nc1cc(Cl)ccc1Cl` (stereo unspecified) showed an activity change, less the hit threshold of -16.9%.
With `Cc1cc([N+](=O)[O-])nn1CC(=O)Nc1ccc(Cl)cn1` the activity change, less the hit threshold was -1.2%.
In the case of `c1ccc(CCCNc2ncnc3nc[nH]c23)cc1`, the activity change, less the hit threshold is reported as 30.4% (active).
For `COc1cccc(NC(=O)c2nn(-c3ccc(OC)cc3OC)c(=O)c3ccccc23)c1`, the activity change, less the hit threshold was -13.8%.
`O=C(c1c(O)c2ccccc2oc1=O)C1CCCCC1` showed an activity change, less the hit threshold of -4.8%.
`CN(C(=S)NC(=O)c1ccc(Cl)cc1)C1CCCCC1` was tested, and the activity change, less the hit threshold was 4.8% (active).
`Cc1ccc(S(=O)(=O)Nc2ccc(O)c3ccccc23)c(C)c1` was tested, and the activity change, less the hit threshold was -27%.
Work on `Cc1nc(Oc2ccc(Cl)cc2)c2oc3ccccc3c2n1` yielded an activity change, less the hit threshold of -15.6%.
`S=c1[nH]cc(Cc2ccccc2)s1` was tested, and the activity change, less the hit threshold was 1.4% (active).
`CCSC(=S)c1c(C)[nH]n(-c2ccccc2)c1=O` showed an activity change, less the hit threshold of -4.2%.
For `C=CCn1c(SCC(N)=O)nc2scc(-c3ccc(C)o3)c2c1=O`, the activity change, less the hit threshold was 1.7% (active).
For `O=C(NC(=S)Nc1nc2ccc(F)cc2s1)c1ccco1`, the activity change, less the hit threshold was 59.7% (active).
Work on `CCOC(=O)Cc1csc(NC(=S)NC(=O)c2ccc(C)cc2)n1` yielded an activity change, less the hit threshold of -3.1%.
In the case of `O=C(NC(=S)N1CCCC(C(F)(F)F)C1)c1ccc(F)cc1` (stereo unspecified), the activity change, less the hit threshold is reported as 24.6% (active).
`CN(CCc1ccccn1)C(=O)CCC1CCCN(C(=O)c2ccsc2)C1` (stereo unspecified) was tested, and the activity change, less the hit threshold was -13.1%.
For `CC(C)CSC1=NSC2=NC(=O)/C(=C\c3ccccc3)C(=N)N12`, the activity change, less the hit threshold was 1.1% (active).
In the case of `CCc1nccn1S(=O)(=O)c1ccc2ccc(C)cc2c1`, the activity change, less the hit threshold is reported as -8.3%.
In the case of `COc1ccc(/C(C)=N/Nc2ccc(C(=O)O)cc2)c(OC)c1`, the activity change, less the hit threshold is reported as -18.1%.
With `COc1cccc2sc(Nc3nc(-c4ccccn4)cs3)nc12` the activity change, less the hit threshold was 20.3% (active).
`C=CCc1cc(Cl)ccc1OCCOCCN(C)C` showed an activity change, less the hit threshold of -18.7%.
`O=C(NN=C1c2ccccc2-c2ccccc21)c1ccccc1` gave an activity change, less the hit threshold of 0%.
Molecule `O=C(NC(=S)Nc1cccc(Cl)c1N1CCCCC1)c1cccs1` has an activity change, less the hit threshold of -12.7%.
Molecule `CCC(=O)c1cc2c(C)cc(=O)oc2c(C)c1O` has an activity change, less the hit threshold of -12.6%.
Work on `Cc1nc2ccc(C(=O)O)cc2[nH]1` yielded an activity change, less the hit threshold of -10.4%.
`CCCCCN(C(=O)CCC(=O)OCC(=O)N(C)C1CCCCC1)c1c(N)n(CCCC)c(=O)[nH]c1=O` showed an activity change, less the hit threshold of -22.7%.
Molecule `Cc1nc2cc3sc(C)nc3cc2s1` has an activity change, less the hit threshold of -9.2%.
`O=C(NC(C(=O)c1ccccc1)n1cnccc1=O)c1ccccc1` (stereo unspecified) was tested, and the activity change, less the hit threshold was -8.7%.
Molecule `Cc1cc([N+](=O)[O-])ccc1-c1ccc(C2Nc3ccccc3C(=O)N2O)o1` (stereo unspecified) has an activity change, less the hit threshold of -3.8%.
`CC(=O)/C=C1/C(=O)Nc2ccccc21` showed an activity change, less the hit threshold of -27.4%.
Molecule `CCOC(=O)c1nc(C)n(-c2ccc(Cl)cc2)n1` has an activity change, less the hit threshold of -12.5%.
`Cc1ccc(CNC(=O)CCc2ccc(S(=O)(=O)NCC(C)C)cc2)cc1` was tested, and the activity change, less the hit threshold was -18.2%.
Molecule `CC(C)(C)OC(=O)N1CCC2(CC1)Oc1ccc(Cl)cc1C(=O)C21CC(c2ccc(Cl)cc2)=NO1` (stereo unspecified) has an activity change, less the hit threshold of -20.7%.
`CCOc1ccc(/C=C2/SC(=O)NC2=S)cc1` was tested, and the activity change, less the hit threshold was 83.5% (active).
With `NC(=O)c1cccnc1Nc1cccc([N+](=O)[O-])c1` the activity change, less the hit threshold was -14.1%.
`COc1cc(S(=O)(=O)NCC2COCCO2)ccc1-n1cnnn1` (stereo unspecified) gave an activity change, less the hit threshold of -13.9%.
For `CC(Oc1ccc(Br)cc1)c1nc2c3ccccc3nc(=S)n2[nH]1` (stereo unspecified), the activity change, less the hit threshold was 14.3% (active).
For `CCOC(=O)c1sc(NC(=S)NC(=O)c2ccco2)nc1C`, the activity change, less the hit threshold was 4.8% (active).
